In PubChem BioAssay (Tox21):
Unmarked numbers belong to inactive results. Results filed as inconclusive are left out. Where a call stands in place of a potency, no number is given. Calls of active or inactive are those of the source. Unless noted, calls come from the whole dose curve.

Tests used:
[1] = Nuclear factor erythroid 2-related factor 2/antioxidant responsive element (Nrf2/ARE) small molecule agonists: qHTS cell viability counter screen in human keratinocytes (AID 1919968; active = well fitted cell-killing curve with a large enough effect in the repeat runs; note: nearly all actives have a fitted effect of over 55% in size)
Outline: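 Fluorescence read-out from CellTiter-Fluor after 1 h at 37 C. Wells held HaCaT-derived ARE-luciferase reporter cells (1,500/well) treated 23 h with DMSO-dissolved compounds. Run in the same wells as the luciferase agonist read.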

[2] = Nuclear factor erythroid 2-related factor 2/antioxidant responsive element (Nrf2/ARE) small molecule agonists: luciferase reporter gene qHTS assay in human keratinocytes (AID 1919969); note: nearly all actives have a fitted effect of over 35% in size; note: potency is the fitted concentration of half-maximal effect
[3] = target: Gonadotropin-releasing hormone receptor (Homo sapiens) (UniProt P30968); experiment: Human gonadotropin-releasing hormone receptor (GnRHR) small molecule agonists, calcium flux assay in GnRHR-HEK293 cells (AID 1920063); note: nearly all actives have a fitted effect of over 35% in size
Outline: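 Calcium-dye fluorescence, Ex/Em=480/540, recorded every 1 sec over 3 min after compound addition to GnRHR-HEK293 cells. Cells had been seeded 18 hours earlier and dye-loaded for 1 hour at 37 C. Fifteen concentrations, triplicates.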

[4] = G protein-coupled receptor (GPCR) small molecule agonists, calcium flux assay: HEK293 wild type cell line counter screen (AID 1920065)
Outline: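 Agonist mode; 18 h seeding at 37 C, 1 h dye load at 37 C; compounds pinned from DMSO, ATP as positive control; kinetic fluorescence 480/540 nm, 3 min, 1 s reads; 15 concentrations, triplicate.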

[5] = p53 small molecule agonists, cell-based qHTS assay with human liver microsomes (AID 1963577)
Outline: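 p53RE-bla reporter cells were pre-incubated 5 h at 37 C, then treated with compounds plus human liver microsomes (0.5 mg/mL final) and NADPH (0.5 mg/mL final) for 16 h at 37 C. Beta-lactamase activity was read by LiveBLAzer fluorescence after 2 h at room temperature.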

[6] = p53 small molecule agonists, cell-based qHTS assay with rat liver microsomes (AID 1963578)
Outline: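 p53RE-bla cells were exposed to compounds together with rat liver microsomes (0.5 mg/mL final) and NADPH (0.5 mg/mL final) for 16 h at 37 C, then read by LiveBLAzer beta-lactamase fluorescence after 2 h at room temperature.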

[7] = p53 small molecule agonists, cell-based qHTS assay with human liver microsomes: qHTS cell viability counter screen (AID 1963579); note: nearly all actives have a fitted effect of over 45% in size; note: potency is the fitted concentration of half-maximal effect
Outline: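 p53RE-bla cells (4,000/well) were pre-incubated 5 h at 37 C, then given compounds in DMSO plus human liver microsomes (0.5 mg/mL final) and NADPH (0.5 mg/mL final) for 16 h at 37 C. Viability was read by CellTiter-Glo luminescence.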

[8] = p53 small molecule agonists, cell-based qHTS assay with rat liver microsomes: qHTS cell viability counter screen (AID 1963580); note: nearly all actives have a fitted effect of over 45% in size
Outline: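 Luminescent ATP readout (CellTiter-Glo, 30 min at room temperature) reports viability of p53RE-bla HCT-116 cells after 16 h at 37 C with test compounds under metabolic activation by rat liver microsomes and NADPH at 0.5 mg/mL final each.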

[9] = p53 small molecule agonists, cell-based qHTS assay: qHTS cell viability counter screen (AID 1963581); note: nearly all actives have a fitted effect of over 45% in size
Outline: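 Cytotoxicity read-out: ATP-based luminescence (CellTiter-Glo, 30 min RT) measured in the same wells as the p53 reporter assay, HCT-116 p53RE-bla cells, 16 h compound exposure at 37 C.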

[10] = p53 small molecule agonists, cell-based qHTS assay (AID 1963582; active = well fitted activation curve with a large enough effect in the signal ratio in the repeat runs, not every such curve was filed as active; the % refers to the signal ratio)
Outline: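 Fluorescence intensity read-out of a beta-lactamase reporter under a p53 response element. Cells were exposed to DMSO-dissolved compounds for 16 h at 37 C, then developed with FRET substrate for 2 h at RT.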

[11] = target: 5-hydroxytryptamine receptor 2A (Homo sapiens) (UniProt P28223); experiment: 5-hydroxytryptamine receptor 2A (HTR2A) small molecule antagonists, cell-based qHTS assay (AID 1963586); note: nearly all actives have a fitted effect of over 45% in size
Outline: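 CHO cells stably expressing human HTR2A were plated for 18 h at 37 C, then loaded with calcium dye for 1 h. Compounds were preincubated 5 min at room temperature before DOI (4 nM solution) was added. Kinetic fluorescence was read for 3 min.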

[12] = target: 5-hydroxytryptamine receptor 2A (Homo sapiens) (UniProt P28223); experiment: 5-hydroxytryptamine receptor 2A (HTR2A) small molecule agonists, cell-based qHTS assay (AID 1963587); note: nearly all actives have a fitted effect of over 30% in size
Outline: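 HTR2A-CHO cells, plated 18 h at 37 C/5% CO2, dye-loaded 1 h at 37 C; compounds in DMSO added by pin tool (agonist mode). Intracellular calcium flux read as kinetic fluorescence on FDSS over 2 min at 1 s intervals.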

[13] = target: Muscarinic acetylcholine receptor M1 (Homo sapiens) (UniProt P11229); experiment: Cholinergic receptor muscarinic 1 (CHRM1) small molecule antagonists, cell-based qHTS assay (AID 1963588); note: nearly all actives have a fitted effect of over 40% in size; note: potency is the fitted concentration of half-maximal effect
Outline: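 Compounds were tested at 15 concentrations in three independent runs. Dye-loaded CHRM1-CHO cells were exposed 5 min at room temperature before stimulation by acetylcholine added at 50nM. Intracellular calcium was read kinetically on FDSS for 3 min.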

[14] = target: Muscarinic acetylcholine receptor M1 (Homo sapiens) (UniProt P11229); experiment: Cholinergic receptor muscarinic 1 (CHRM1) small molecule agonists, cell-based qHTS assay (AID 1963589); note: nearly all actives have a fitted effect of over 35% in size
Outline: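 Calcium flux read-out: kinetic fluorescence at 1 sec intervals after pin-tool compound addition to dye-loaded CHRM1-CHO cells (human M1). Agonist mode; 15 concentrations tested in triplicate independent runs.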

[15] = cAMP Responsive Elements (CRE) small molecule agonists, cell-based qHTS assay (AID 1963590)
Outline: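 Beta-lactamase reporter readout: LiveBLAzer B/G FRET substrate, 2 h at room temperature, added after 3 h compound treatment of CRE-bla HEK 293T cells at 37 C/5% CO2.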

[16] = cAMP Responsive Elements (CRE) small molecule antagonists, cell-based qHTS assay (AID 1963591; active = well fitted inhibition curve with a large enough effect in the signal ratio in the repeat runs, not every such curve was filed as active; the % refers to the signal ratio)
Outline: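 HEK293T CRE-bla; 18 h preincubation; compound pin-transfer; NKH477 0.25 uM final, 3 h, 37 C; LiveBLAzer FRET substrate 2 h RT.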

[17] = target: Beta-2 adrenergic receptor (Homo sapiens) (UniProt P07550); experiment: Adrenergic beta2 receptor (ADRB2) small molecule antagonists, cell-based qHTS assay (AID 1963592); note: series mostly up to about 92 µM; nearly all actives have a fitted effect of over 50% in size
Outline: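 Assay format: CHO-ADRB2 cells, 18-20hr seeding at 37C/5% CO2, then compound plus 1nM isoproterenol agonist mix for 0.5hr RT. Homogeneous time-resolved fluorescence cAMP detection after 1hr, expressed as 665/615 nm ratio.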

[18] = target: D(2) dopamine receptor (Homo sapiens) (UniProt P14416); experiment: Dopamine D2 receptor (DRD2) small molecule antagonists, cell-based qHTS assay (AID 1963595; active = well fitted inhibition curve with a large enough effect in the signal ratio in the repeat runs, with a control signal flat; the % refers to the signal ratio)
Outline: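 Antagonism was scored as restored cAMP in HEK293-DRD2 cells. These cells were stimulated with 200 nM NKH477 and 12 nM quinpirole for 30 min at room temperature, in the presence of 0.1 mM Ro20-1724.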

[19] = target: D(2) dopamine receptor (Homo sapiens) (UniProt P14416); experiment: Dopamine D2 receptor (DRD2) small molecule agonists, cell-based qHTS assay (AID 1963594); note: nearly all actives have a fitted effect of over 35% in size
Outline: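 HEK293 cells stably expressing DRD2 were cultured 24 h at 37 C, then given Ro20-1724 (0.1 mM final) and compounds for 10 min at room temperature. NKH477 (200nM) was then added for 30 min. cAMP was read by HTRF.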

[20] = target: Beta-2 adrenergic receptor (Homo sapiens) (UniProt P07550); experiment: Adrenergic beta2 receptor (ADRB2) small molecule agonists, cell-based qHTS assay (AID 1963593);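 note: CHO cells stably overexpressing human ADRB2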
Outline: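 CHO cells stably over-expressing ADRB2 were plated overnight at 37C, then dosed with compounds plus a stimulation mix containing 100uM IBMX and 25uM Ro-20-1724 for 0.5hr at room temperature. cAMP was measured by HTRF competition, 1hr.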

Chain of D(2) dopamine receptor (Homo sapiens) (P14416 whole entry, looked up): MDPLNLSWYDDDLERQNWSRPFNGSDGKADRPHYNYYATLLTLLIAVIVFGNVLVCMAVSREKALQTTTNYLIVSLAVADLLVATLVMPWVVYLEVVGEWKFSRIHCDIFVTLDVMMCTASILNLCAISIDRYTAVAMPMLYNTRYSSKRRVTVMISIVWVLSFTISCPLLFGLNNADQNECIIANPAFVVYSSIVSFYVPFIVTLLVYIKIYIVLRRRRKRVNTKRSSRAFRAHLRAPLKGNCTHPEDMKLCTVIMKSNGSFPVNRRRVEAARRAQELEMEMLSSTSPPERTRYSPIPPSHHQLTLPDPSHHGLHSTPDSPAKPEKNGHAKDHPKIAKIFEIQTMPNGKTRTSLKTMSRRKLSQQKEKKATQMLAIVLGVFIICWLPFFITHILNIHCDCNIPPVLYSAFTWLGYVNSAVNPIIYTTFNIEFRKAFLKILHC
Chain of Gonadotropin-releasing hormone receptor (Homo sapiens) (P30968 whole entry, looked up): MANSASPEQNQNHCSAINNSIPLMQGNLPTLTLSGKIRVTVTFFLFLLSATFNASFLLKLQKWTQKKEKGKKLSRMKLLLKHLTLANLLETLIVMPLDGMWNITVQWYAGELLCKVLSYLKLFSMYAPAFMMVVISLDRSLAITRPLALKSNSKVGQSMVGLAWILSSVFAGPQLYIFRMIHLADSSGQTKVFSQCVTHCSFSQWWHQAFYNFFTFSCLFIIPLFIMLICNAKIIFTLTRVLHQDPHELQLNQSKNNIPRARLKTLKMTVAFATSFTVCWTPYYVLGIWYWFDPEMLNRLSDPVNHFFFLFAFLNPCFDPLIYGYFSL
Chain of Beta-2 adrenergic receptor (Homo sapiens) (P07550 whole entry, looked up): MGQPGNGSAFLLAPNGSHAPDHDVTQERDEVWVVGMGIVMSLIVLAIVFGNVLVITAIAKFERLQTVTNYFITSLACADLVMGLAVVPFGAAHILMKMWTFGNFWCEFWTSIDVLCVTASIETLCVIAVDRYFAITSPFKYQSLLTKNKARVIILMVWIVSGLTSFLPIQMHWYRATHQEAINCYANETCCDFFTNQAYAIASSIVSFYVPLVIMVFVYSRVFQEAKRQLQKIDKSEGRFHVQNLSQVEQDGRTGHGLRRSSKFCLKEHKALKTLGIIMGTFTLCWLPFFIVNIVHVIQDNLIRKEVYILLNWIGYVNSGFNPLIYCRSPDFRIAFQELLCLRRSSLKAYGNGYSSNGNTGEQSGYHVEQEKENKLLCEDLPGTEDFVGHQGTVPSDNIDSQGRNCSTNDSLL
Chain of Muscarinic acetylcholine receptor M1 (Homo sapiens) (P11229 whole entry, looked up): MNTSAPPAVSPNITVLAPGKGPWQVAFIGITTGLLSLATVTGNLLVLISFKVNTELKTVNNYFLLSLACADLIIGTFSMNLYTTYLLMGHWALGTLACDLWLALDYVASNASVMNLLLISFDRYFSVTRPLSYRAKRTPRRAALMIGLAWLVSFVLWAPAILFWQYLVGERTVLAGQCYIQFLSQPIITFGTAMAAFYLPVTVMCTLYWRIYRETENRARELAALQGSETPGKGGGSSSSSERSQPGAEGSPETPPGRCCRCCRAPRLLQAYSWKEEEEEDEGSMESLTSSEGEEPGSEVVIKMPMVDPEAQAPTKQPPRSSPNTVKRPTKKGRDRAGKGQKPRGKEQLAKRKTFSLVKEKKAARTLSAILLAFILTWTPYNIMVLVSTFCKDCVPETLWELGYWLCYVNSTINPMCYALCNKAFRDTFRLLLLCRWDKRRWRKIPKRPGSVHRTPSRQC
Chain of 5-hydroxytryptamine receptor 2A (Homo sapiens) (P28223 whole entry, looked up): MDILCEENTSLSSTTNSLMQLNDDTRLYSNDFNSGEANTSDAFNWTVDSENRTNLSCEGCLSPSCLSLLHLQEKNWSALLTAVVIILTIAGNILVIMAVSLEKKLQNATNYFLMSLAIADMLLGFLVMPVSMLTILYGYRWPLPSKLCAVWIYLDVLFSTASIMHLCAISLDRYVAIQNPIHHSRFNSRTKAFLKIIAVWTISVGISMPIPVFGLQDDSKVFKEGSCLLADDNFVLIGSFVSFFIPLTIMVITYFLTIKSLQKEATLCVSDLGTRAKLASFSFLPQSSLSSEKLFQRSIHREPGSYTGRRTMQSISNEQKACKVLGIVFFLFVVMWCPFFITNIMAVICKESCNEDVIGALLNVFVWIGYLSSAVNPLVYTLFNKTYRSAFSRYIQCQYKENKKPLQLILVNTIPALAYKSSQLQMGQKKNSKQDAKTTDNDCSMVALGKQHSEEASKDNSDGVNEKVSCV

Structure (SMILES)	Potency [1]	Potency [2]	Potency [3]	outcome [4]	Potency [5]	Potency [6]	Potency [7]	Potency [8]	Potency [9]	Potency [10]	Potency [11]	Potency [12]	Potency [13]	Potency [14]	Potency [15]	Potency [16]	Potency [17]	Potency [18]	Potency [19]	Potency [20]
C=C(C)CCCC(C)CCO (stereo not drawn)	inactive	inactive	inactive	inactive	inactive	inactive	inactive	inactive	inactive	inactive	inactive	inactive	inactive	inactive	inactive	inactive	inactive	inactive	–	–
Cc1cccc(C(=O)O)c1[N+](=O)[O-]	inactive	inactive	inactive	inactive	inactive	inactive	inactive	inactive	inactive	inactive	inactive	inactive	inactive	inactive	inactive	inactive	inactive	inactive	inactive	–
CC(C)SCc1ccco1	inactive	inactive	inactive	inactive	inactive	inactive	inactive	inactive	inactive	inactive	inactive	inactive	inactive	inactive	inactive	–	inactive	inactive	inactive	inactive
OCCCO	inactive	inactive	inactive	inactive	inactive	inactive	inactive	inactive	inactive	inactive	inactive	inactive	–	inactive	inactive	inactive	inactive	inactive	inactive	–
COC(=O)C1=C(C)NC(C)=C(C(=O)OC(C)(C)CN(C)CCC(c2ccccc2)c2ccccc2)C1c1cccc([N+](=O)[O-])c1 (stereo not drawn)	inactive	inactive	inactive	inactive	inactive	inactive	inactive	inactive	inactive	inactive	inactive	inactive	6.5 µM (active)	inactive	–	–	inactive	inactive	inactive	–
COc1cc2c(cc1N)oc1ccccc12	inactive	62.4 µM (active)	inactive	inactive	inactive	inactive	33.1 µM (active)	inactive	inactive	inactive	inactive	inactive	inactive	inactive	inactive	inactive	–	inactive	inactive	–
CC(C)C/C=C(\C=O)c1ccccc1	inactive	inactive	inactive	inactive	inactive	inactive	inactive	inactive	inactive	inactive	–	inactive	inactive	inactive	inactive	inactive	–	inactive	inactive	–
CNC(=O)CN(CCN(CCN(CC(=O)[O-])CC(=O)NC)CC(=O)[O-])CC(=O)[O-].O.[Gd+3]	inactive	inactive	inactive	inactive	inactive	inactive	inactive	inactive	inactive	inactive	–	inactive	–	inactive	inactive	inactive	–	–	–	–
C=C[C@@H](C)CCC=C(C)C	inactive	inactive	inactive	inactive	inactive	inactive	inactive	inactive	inactive	inactive	inactive	inactive	inactive	inactive	inactive	inactive	inactive	inactive	inactive	–
CCN(CC)c1cccc(C)c1	inactive	inactive	inactive	inactive	inactive	inactive	inactive	inactive	inactive	inactive	inactive	inactive	–	inactive	inactive	inactive	inactive	inactive	inactive	–
CCCCCCCCCCCC	inactive	inactive	inactive	inactive	inactive	inactive	–	inactive	inactive	inactive	inactive	inactive	–	inactive	inactive	inactive	–	inactive	inactive	–
CN(C)Cc1ccccc1	inactive	inactive	inactive	inactive	inactive	inactive	inactive	inactive	–	inactive	inactive	inactive	inactive	inactive	inactive	inactive	inactive	–	–	inactive
Nc1ccc2cc(S(=O)(=O)O)ccc2c1	inactive	inactive	inactive	inactive	inactive	inactive	inactive	inactive	inactive	–	inactive	inactive	–	inactive	inactive	inactive	inactive	–	inactive	–
C[Si](NC1CCCCC1)(NC1CCCCC1)NC1CCCCC1	inactive	inactive	inactive	inactive	inactive	inactive	inactive	inactive	inactive	–	inactive	inactive	inactive	inactive	–	–	inactive	inactive	inactive	inactive
